# Shown is part of a subset that was picked to be rich in hits.
# GRP78 ERSR act = inducers of ER stress response in human glioma cells. U87-MG GRP78 promoter luciferase reporter, 16 h. AID 602332. Potency, µM, for inactives: at the top dose activation, usual class: activators. 420,000 compounds, 0.02% hits; further: series mostly up to about 76 µM; % of control where 0% means no effect; nearly all actives have a fitted effect of over 35% in size
#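 Stably transfected U87-MG human glioma cells carrying a GRP78-based luminescent sensor were seeded at 1000 cells/well, pin-dosed with compounds and incubated 16 h. Luciferase reagent was then added, and end-point luminescence was read after 10 min at room temperature.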
# 12-LOX inh = ALOX12 (human) lipoxygenase inhibition | 580,000 compounds, 1.1% hits | purified 12hLO, xylenol orange hydroperoxide absorbance | AID 1671190 | Potency, µM (top dose mostly 108 µM), without a hit: at the highest dose activity change, negative = inhibition, usual class: inhibitors | P18054; further: on the % scale 0 is the no-effect control and ±100 the full control effect
# Target sequence (P18054 whole entry, looked up): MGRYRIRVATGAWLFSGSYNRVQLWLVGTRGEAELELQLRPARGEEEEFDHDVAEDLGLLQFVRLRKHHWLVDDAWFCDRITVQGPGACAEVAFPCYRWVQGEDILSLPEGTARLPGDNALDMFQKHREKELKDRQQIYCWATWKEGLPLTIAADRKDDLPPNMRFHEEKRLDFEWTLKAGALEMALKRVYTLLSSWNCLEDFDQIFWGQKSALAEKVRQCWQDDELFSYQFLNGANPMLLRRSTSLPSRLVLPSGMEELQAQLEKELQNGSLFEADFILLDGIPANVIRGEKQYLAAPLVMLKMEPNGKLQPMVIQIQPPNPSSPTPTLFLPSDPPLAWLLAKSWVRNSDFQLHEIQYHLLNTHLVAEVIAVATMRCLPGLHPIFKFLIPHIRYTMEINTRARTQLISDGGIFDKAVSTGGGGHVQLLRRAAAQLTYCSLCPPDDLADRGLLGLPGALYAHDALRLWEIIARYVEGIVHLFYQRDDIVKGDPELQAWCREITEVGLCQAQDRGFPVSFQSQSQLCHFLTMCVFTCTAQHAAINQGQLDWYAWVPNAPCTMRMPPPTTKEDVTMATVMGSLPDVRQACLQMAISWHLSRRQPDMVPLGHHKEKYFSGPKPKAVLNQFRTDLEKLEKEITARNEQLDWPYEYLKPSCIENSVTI
#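 Purified human 12hLO (150 nM final) in 25 mM Hepes, 0.01% Triton X-100, pH 7.0 was preincubated 15 min at room temperature with compound. Then 40 uM arachidonic acid was added, 30 min. Hydroperoxide was read by Fe-XO absorbance ratio 573/405 nm.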
# G9a block = G9a (human) methyltransferase inhibition; Q96KQ7; G9a H3K9 monomethylation, AlphaScreen, 2 h; Potency, µM (series often up to 102 µM), inactives show at the top dose activity, negative = inhibition, usual class: inhibitors; 350,000 compounds, 8.8% hits; AID 504332; further: on the % scale 0 is the no-effect control and ±100 the full control effect; nearly all actives have a fitted effect of over 75% in size
#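 Compounds were preincubated with 20 nM G9a for 15 min, after which biotinylated H3K9 peptide (500 nM) and SAM (20 uM) started a 2 h room-temperature reaction. Monomethylated product was quantified by antibody-based AlphaScreen chemiluminescence.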
# VDR inhibitor = inhibitors of human vitamin D receptor. VDR-SRC2-3 peptide fluorescence polarization, 2 h. P11473. Potency, µM, inactives show max response, negative = inhibition, actives largely listed as inhibitors. AID 504847. 400,000 compounds, 0.93% hits; further: on the % scale 0 is the no-effect control and ±100 the full control effect
#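 Fluorescence polarization assay of small-molecule disruption of VDR binding to coregulator peptide SRC2-3. Compounds and controls pin-transferred, then read after 2 h incubation at ambient room temperature.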
# Sfp inh = inhibitors of Bacillus subtilis Sfp phosphopantetheinyl transferase; Q9F4F7; Biochemical Sfp PPTase activity, qHTS; Potency, µM, for the others: largest response in the series, negative = inhibition, most hits filed as inhibitors; 310,000 compounds, 3.5% hits;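 further: the enzyme is Sfp with the accession as filed and its product quenches rhodamine fluorescence; 0% = enzyme reaction without inhibitor and -100% = no enzyme wells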
#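 Sfp 15 nM + cpd, 15 min RT; start w/ rhodamine-CoA 5 uM, BHQ-2-YbbR 12.5 uM (final); 50 mM Hepes pH 7.6, 10 mM MgCl2, 0.01% NP-40, 0.01% BSA; read 525/598 nm at 0 and 30 min.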
# Numbers without * were called inactive; u = inconclusive; x = not tested or not shown; ! = not active in a repeat; [ ] = another dose, or the depositor's remark. The call rests on the fitted dose curve; in most records, active means well fitted curve in the direction sought with a large enough effect; inconclusive means small, poorly fitted or top-dose-only effect, or another doubt; inactive means no such curve, though single readings can be large; an effect the other way counts as inactive or inconclusive. Potency means the concentration at half of the fitted maximal effect.
SMILES,GRP78 ERSR act,12-LOX inh,G9a block,VDR inhibitor,Sfp inh
Oc1ccc(N=Nc2nc(-c3ccccc3)c(-c3ccccc3)[nH]2)cc1,-3.6%,u,20µM*,-9.8%,16.1%
CSc1ncc(Cl)c(C(=O)N(Cc2ccc(N(C)C)cc2)Cc2ccco2)n1,-2.4%,-29.0%,12.6µM*,15.2%,x
COCCCNC(=O)CCc1ncc(-c2ccccc2F)o1,x,8.0%,x,x,x
COCCn1c(C)cc(C(=O)COC(=O)c2cccc(O)c2)c1C,-13.8%,6.7%,u,-13.6%,9.9%
COC(=O)c1ccc(C2C(C(=O)c3ccco3)=C(O)C(=O)N2CC2CCCO2)cc1 (configuration not stated),-5.5%,u,44.7µM*,-2.4%,-0.2%
Cc1noc(NS(=O)(=O)c2ccc(NC(=O)CSc3nc4c(cc3C#N)CCC4)cc2)c1C,-3.9%,-17.3%,7.08µM*,1.7%,50.1µM*
Fc1cccc(Cl)c1CSc1ccc(-c2ccccn2)nn1,x,54.7%,x,x,x
Cc1noc(NS(=O)(=O)c2ccc(NC(=O)CSc3nc4ccccc4s3)cc2)c1C,-0.4%,u,8.91µM*,u,50.1µM*
Cc1ccc(S(=O)(=O)/N=C2/C=C(C3C(=O)CC(C)(C)CC3=O)C(=O)c3ccccc32)cc1,0.0%,44.7µM*,8.91µM*,u,u
COc1ccc(C2Nc3ccccc3C(=O)N2NC(C)=O)cc1OC (configuration not stated),-2.7%,7.1%,-4.6%,u,11.8%
Cc1cc(-c2csc(Nc3ccccn3)n2)ccc1F,1.3%,u,-32.4%,-11.3%,17.2%
O=C(Oc1ccc(C(=S)N2CCOCC2)cc1)c1ccccc1[N+](=O)[O-],-0.2%,14.2%,x,-13.4%,-13.7%
COc1cc(/C=C/c2nc(C#N)c(NCc3ccc4c(c3)OCO4)o2)cc(OC)c1OC,x,-12.2%,x,x,x
Cc1ccc2nc(Cl)c3cc(C(=O)NCCCN4CCCC4)sc3c2c1,-4.6%,1.4%,50.1µM*,-14.6%,4.4%
CC(Sc1ccc2c(c1)OCCCO2)C(=O)c1ccc(F)cc1 (configuration not stated),x,7.1%,x,x,x
COc1ccc(NC(=O)CCS(=O)(=O)c2cc3c4c(c2)CCN4C(=O)CC3)c(OC)c1,-2.2%,-19.5%,u,9.1%,x
Nc1nccnc1C(=O)NCc1ccccc1CN1CCCCC1,x,-36.9%,x,x,x
Cc1cccc(-n2cc(CN(C)Cc3nccn3C)c(-c3cccc(F)c3)n2)c1,-4.1%,-20.2%,15.8µM*,-13.0%,1.5%
Cc1ccc(-c2nc3cc(C)c(C)cc3nc2-c2ccc(C)cc2)cc1,x,1.9%,x,x,x
CCC(C)NC(=O)C1CCN(S(=O)(=O)c2ccc3nc4c(c(C(=O)O)c3c2)CCCCC4)CC1 (configuration not stated),-2.6%,u,u,-0.9%,2.8%
O=C(OCc1ccc(Br)cc1)c1ccccc1[N+](=O)[O-],x,2.5%,x,x,x
Cc1ccc(NC(=O)c2ccc(F)cc2F)cc1,-5.9%,-1.4%,x,-11.3%,x
CC(C)OCC(O)Cn1c(N2CCCCCC2)nc2c1c(=O)[nH]c(=O)n2C (configuration not stated),x,-21.0%,x,x,x
COc1ccccc1CNC(=O)[C@@H]1Cc2c[nH]c3cccc(c23)[C@H](CC(C)C)N1,x,-10.8%[176 µM],x,x,x
CCCCn1c(N)c(N(CCOC)C(=O)CSCc2ccc(Cl)c(Cl)c2)c(=O)[nH]c1=O,-4.8%,u,56.2µM*,u,x
SMILES,GRP78 ERSR act,12-LOX inh,G9a block,VDR inhibitor,Sfp inh
CC(=O)N1CCN(c2ccc(NCc3ccc(F)cc3)cc2)CC1,-0.5%,u,7.94µM*,u,39.8µM*
CC(=O)N(Cc1cc(=O)[nH]c2ccccc12)c1ccc(C)cc1,3.8%,1.0%,31.6µM*,9.7%,-7.4%
COCCNc1ncnc2ccc(-c3ccoc3)cc12,-1.5%,u,10.3%[0.501 µM],39.8µM*,1.4%
CC(C)c1noc(C2CCCN(Cc3cn(C(C)C)c4ccccc34)CCC(=O)NCC2)n1 (configuration not stated),x,14.8%,x,x,x
O=c1cc(-c2ccccc2)[nH]c2cc(Cl)ccc12,-7.3%,0.9%,3.8%,79.4µM*!,8.1%
CCOC(=O)c1cc(-c2ccccc2)sc1NC(=O)c1ccc(OC)c(OC)c1,-2.9%,11.2µM*,3.55µM*,79.4µM*,31.6µM*
COc1ccc(-n2nc3c(c2NC(=O)COc2cccc(OC)c2)CS(=O)(=O)C3)cc1,-2.4%,-12.4%,17.8µM*,-23.6%,50.1µM*
COc1ccc2c(=O)c(-c3cnn(-c4ccccc4)c3)c(C(F)(F)F)oc2c1,x,2.0%,x,x,x
Cc1cc(C(=O)N2CCC3(CC2)c2[nH]c4ccccc4c2CCN3C)n(C)n1,x,39.6%,x,x,x
COc1cccc(CNC(=O)c2cc(C3CC3)nc3onc(C)c23)c1,x,2.3%,x,x,x
O=C(C[n+]1cccc2ccccc21)c1ccccc1,2.9%,-3.3%,44.7µM*,3.3%,u
CC(=O)c1cccc(NC(=O)Nc2cccs2)c1,0.9%,234.9%,u,10.5%,u
CC(OC(=O)Cn1cnc2c1c(=O)n(C)c(=O)n2C)C(=O)Nc1cccc(C#N)c1 (configuration not stated),x,7.3%,x,x,x
CC1CN(S(=O)(=O)c2ccc(C(=O)N(CCCN(C)C)c3nc4cc5c(cc4s3)OCCO5)cc2)CC(C)O1 (configuration not stated),-1.1%,1.6%,50.1µM*,2.1%,x
Cc1ccc(Nc2nnc(SCC(=O)NC(Cc3c[nH]c4ccccc34)C(=O)O)s2)cc1 (configuration not stated),-1.4%,u,12.6µM*,-16.9%,-12.9%
COc1ccc2c(c1)c1nc3ccccc3nc1n2Cc1ccc(OC(C)C)c(OC)c1,-1.2%,11.7%,5.5%,-18.6%,14.1µM*
O=C(Nc1ccc(Cl)cc1)Nc1cccnc1,1.6%,-28.6%,-4.8%[12.7 µM],8.8%,12.2%
CC(Sc1nc2ccccc2[nH]1)C(=O)NC1(C#N)CCCCC1 (configuration not stated),x,-5.9%,x,x,x
CC1CCN(c2nc3c(c(=O)n(C)c(=O)n3C)n2CC(=O)C23CC4CC(CC(C4)C2)C3)CC1,x,-16.0%,x,x,x
O=[N+]([O-])c1cc(Br)c(Nc2ccccc2)c([N+](=O)[O-])c1,-11.8%,0.0%,39.8µM*,u,-7.6%
C/C(=N\NC(=O)c1cccnc1)c1nnn(-c2nonc2N)c1C,-1.5%,13.3%,50.1µM*,-13.1%,6.4%
Cc1ccc(NC(=O)N2C[C@H](c3nc(-c4cccnc4)no3)[C@@H](C)C2)cc1,x,46.9%,x,x,x
CCOC(=O)N1CCN(C(=O)COc2ccc(S(=O)(=O)NC(C)C)cc2)CC1,1.0%,30.2%[57.4 µM],44.7µM*,2.8%,24.9%
COc1ccc(N2CCN(c3nc(C(=O)NCc4ccc(C)c(C)c4)cs3)CC2)cc1,x,15.5%,x,x,x
CCCCn1cnc2c1c(=O)n(CC(=O)Nc1ccc(C)c(F)c1)c(=O)n2CCCC,x,6.9%,x,x,x

# Screening results as filed in PubChem BioAssay.
